In all, about 2,400 compounds went through this assay and about 2,000 (83%) were called active. The set was probably picked from earlier hits. Only a sample is shown. A number with no mark means an inactive call.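 How the source made its calls: active means inhibition above the solvent-only control well mean plus 3 SD, limit set per screening run (cut at about 23% in these data); inactive means the rest.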

The target of the experiment is Guanyl-specific ribonuclease T1 (Aspergillus oryzae (strain ATCC 42149 / RIB 40)) (UniProt P00651). Put plainly: blockers of Aspergillus RNase T1 cleavage – biochemical, fluorescence polarization, counter-screen for TPT1 inhibitor project (AID 2153).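 Further: plate controls were DMSO wells with enzyme for no effect and wells without RNase T1 for full effect; inhibitors block cleavage so intact labeled substrate keeps polarization high.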 The note with it: 1536-well, at 5 µM, stronger effect = higher value. In general terms: In fluorescence polarisation assays a small probe gives low polarisation when free and higher when bound to something large.
Chain of Guanyl-specific ribonuclease T1 (Aspergillus oryzae (strain ATCC 42149 / RIB 40)) (P00651 whole entry, looked up): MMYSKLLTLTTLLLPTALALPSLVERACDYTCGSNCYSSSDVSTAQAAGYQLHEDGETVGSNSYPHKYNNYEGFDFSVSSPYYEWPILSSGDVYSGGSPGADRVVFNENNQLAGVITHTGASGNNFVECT
For orientation: inhibition means the drop in the measured response relative to a control, in per cent. In the case of `CCN1C(=O)C(=Cc2c(C)n(CC(=O)NCC3CCCO3)c3ccccc23)C(=O)N(CC)C1=S` (centres undefined), the inhibition was 26.4% (active).

Regarding `CCCCC(=O)N/N=C/c1c(O)n(CC)c(=S)n(CC)c1=O`, the inhibition was 110% (active).

Regarding `CC(C)n1c(=O)c(C=Nc2ccc(Br)cc2)c(O)n(Cc2ccco2)c1=O`, the inhibition was 28.4% (active). In the case of `COc1ccccc1N=Nc1c(O)[nH]c(=S)[nH]c1=O`, the inhibition is 77.7% (active).

As for `O=C1CC(=O)N(Cc2ccccc2)C(=O)N1CCCCCCN1C(=O)CC(=O)N(Cc2ccccc2)C1=O`, the inhibition is 34.1% (active).

`COc1ccc(N2C(=O)/C(=C/c3ccco3)C(=O)NC2=S)cc1`: the inhibition was 24.8% (active). On to `CC/C(=N\NC(=O)c1ccccc1O)c1c(O)n(Cc2ccccc2)c(=O)[nH]c1=O`, for which the inhibition was 35.2% (active).

Regarding `O=C1NC(=O)N(Cc2ccco2)C(=O)/C1=C\c1ccc(-c2ccc(F)cc2)o1`, the inhibition is 20.3%. Under `O=C1NC(=O)N(Cc2ccco2)C(=O)/C1=C\c1cccn1CCOc1ccccc1` stands 11.7%.

These data come from PubChem BioAssay AID2153 (The Scripps Research Institute Molecular Screening Center, 2009).
